Among all 2,000 compounds or so, about 110 (5.5%) showed an effect of 50% or more. For the sample, strong results were picked, then their nearest neighbours and some compounds at random.
Biological target: Genome polyprotein (dengue virus type 2) (UniProt P29990)
[1] = Thailand/16681/1984, Concentration 25.0 uM, Number of replicates 1.0

For `COc1ccc(S(=O)(=O)N2CCC(C(=O)Nc3nc4ccccc4s3)CC2)cc1`, which inhibition (Thailand/16681/1984, Concentration 49.5 uM, Number of replicates 2.0, Standard deviation 1.3648800018415175 %) is on record?
The inhibition was 2.28%.

And the inhibition (Thailand/16681/1984, Concentration 99.01 uM, Number of replicates 2.0, Standard deviation 0.35874487080545164 %)?
Its inhibition is 4.97%.

What about the inhibition (Thailand/16681/1984, Concentration 198.0 uM, Number of replicates 2.0, Standard deviation 3.7738315130637563 %) of the same compound?
The inhibition was 5.55%.

What does the source list for `COc1ccc(S(=O)(=O)n2nc(OC(=O)c3cccc(-c4ccccc4Cl)c3)cc2N)cc1`?
inhibition (Thailand/16681/1984, Concentration 49.5 uM, Number of replicates 2.0, Standard deviation 1.4490153953002987 %): 18.8%; inhibition (Thailand/16681/1984, Concentration 99.01 uM, Number of replicates 2.0, Standard deviation 0.6098804079928887 %): 22.4%; inhibition (Thailand/16681/1984, Concentration 198.0 uM, Number of replicates 2.0, Standard deviation 5.725656788050292 %): 25.3%

For `NC(=O)c1ccc(CNC(=O)c2ccc(OCc3ccccc3)cc2)cc1`, which inhibition (Thailand/16681/1984, Concentration 49.5 uM, Number of replicates 2.0, Standard deviation 3.419970703357444 %) is on record?
Its inhibition is -0.579%.

What about the inhibition (Thailand/16681/1984, Concentration 99.01 uM, Number of replicates 2.0, Standard deviation 3.9573061855257445 %) of the same compound?
Its inhibition is -0.365%.

What about the inhibition (Thailand/16681/1984, Concentration 198.0 uM, Number of replicates 2.0, Standard deviation 3.324054675683989 %) of the same compound?
Its inhibition is -1.19%.

Which inhibition (Thailand/16681/1984, Concentration 49.5 uM, Number of replicates 2.0, Standard deviation 0.45534308736890416 %) does the source give for `CCCC[C@H](N)C(=O)N[C@@H](C(=O)NCc1ccc(C(N)=O)cc1)c1ccc(OCc2ccccc2)cc1` here?
The inhibition was -4.77%.

What about the inhibition (Thailand/16681/1984, Concentration 99.01 uM, Number of replicates 2.0, Standard deviation 0.9591594337975816 %) of the same compound?
The inhibition was 6.09%.

And the inhibition (Thailand/16681/1984, Concentration 198.0 uM, Number of replicates 2.0, Standard deviation 4.328590586700157 %)?
The inhibition was 82.3%.

Which inhibition (Thailand/16681/1984, Concentration 49.5 uM, Number of replicates 2.0, Standard deviation 0.2650581585371317 %) does the source give for `CCCC[C@H](N)C(=O)N[C@H](C(=O)NCc1ccc(C(N)=O)cc1)c1ccc(OCc2ccccc2)cc1` here?
Its inhibition is -6.18%.

What about the inhibition (Thailand/16681/1984, Concentration 99.01 uM, Number of replicates 2.0, Standard deviation 5.609533791033077 %) of the same compound?
The inhibition was 63.5%.

And the inhibition (Thailand/16681/1984, Concentration 198.0 uM, Number of replicates 2.0, Standard deviation 0.01804559465842439 %)?
Its inhibition is 99.8%.

How did the inhibition (Thailand/16681/1984, Concentration 49.5 uM, Number of replicates 2.0, Standard deviation 0.6584955649548859 %) turn out when `NC(=O)c1ccc(CNC(=O)NCc2ccc(OCc3ccccc3)cc2)cc1` was run?
The inhibition was -0.275%.

And the inhibition (Thailand/16681/1984, Concentration 99.01 uM, Number of replicates 2.0, Standard deviation 0.579227797958503 %)?
The inhibition was 0.348%.

What about the inhibition (Thailand/16681/1984, Concentration 198.0 uM, Number of replicates 2.0, Standard deviation 0.34476708449941224 %) of the same compound?
The inhibition was -0.309%.

`C[C@@H](NCc1ccc(C(N)=O)cc1)c1ccc(OCc2ccccc2)cc1` was tested. Which inhibition (Thailand/16681/1984, Concentration 49.5 uM, Number of replicates 2.0, Standard deviation 1.6752456853530722 %) did it give?
Its inhibition is 0.14%.

And the inhibition (Thailand/16681/1984, Concentration 99.01 uM, Number of replicates 2.0, Standard deviation 1.116678580733439 %)?
The inhibition was 0.358%.

And the inhibition (Thailand/16681/1984, Concentration 198.0 uM, Number of replicates 2.0, Standard deviation 0.6068608391781741 %)?
The inhibition was -0.175%.

How did the inhibition (Thailand/16681/1984, Concentration 49.5 uM, Number of replicates 2.0, Standard deviation 0.6010644427830669 %) turn out when `CCCCCC(=O)N[C@H](C(=O)Nc1ccc(C(N)=O)cc1)c1ccc(OCc2ccccc2)cc1` was run?
The inhibition was 0.424%.

What about the inhibition (Thailand/16681/1984, Concentration 99.01 uM, Number of replicates 2.0, Standard deviation 0.8411278167455505 %) of the same compound?
Its inhibition is 0.131%.

What about the inhibition (Thailand/16681/1984, Concentration 198.0 uM, Number of replicates 2.0, Standard deviation 0.2400633914962311 %) of the same compound?
The inhibition was -0.732%.

`COc1ccccc1C1CCN(C(=O)C2CCN(c3ccc(C=O)cc3)CC2)CC1` was tested. Which inhibition [1] did it give?
Its inhibition is 12.3%.

`CN(C)Cc1ccc(C(=O)Nc2cc(Cl)cc(C(=O)NC(C)(C)CO)c2)[nH]1` was tested. Which inhibition (Thailand/16681/1984, Concentration 49.5 uM, Number of replicates 2.0, Standard deviation 0.5051399787428742 %) did it give?
The inhibition was 0.205%.

What about the inhibition (Thailand/16681/1984, Concentration 99.01 uM, Number of replicates 2.0, Standard deviation 1.5521383022614499 %) of the same compound?
The inhibition was 0.663%.

What about the inhibition (Thailand/16681/1984, Concentration 198.0 uM, Number of replicates 2.0, Standard deviation 0.5964116239079592 %) of the same compound?
The inhibition was 5.64%.

Which inhibition [1] does the source give for `CCN(Cc1cc(Br)ccc1F)C(=O)C1CCN(c2ccc(C=O)cc2)CC1` here?
The inhibition was 15.9%.

`Cc1cc(Cl)c2cccc(N)c2n1` was tested. Which inhibition (Thailand/16681/1984, Concentration 49.95 uM, Number of replicates 2.0, Standard deviation 0.6589137143756747 %) did it give?
The inhibition was 13.5%.

What about the inhibition (Thailand/16681/1984, Concentration 99.9 uM, Number of replicates 2.0, Standard deviation 0.20071745394997703 %) of the same compound?
The inhibition was 27.6%.

What does the source list for `Cc1cc(Cl)c2c(N)ccc(C)c2n1`?
inhibition (Thailand/16681/1984, Concentration 49.95 uM, Number of replicates 2.0, Standard deviation 5.268842944255752 %): 34.7%; inhibition (Thailand/16681/1984, Concentration 99.9 uM, Number of replicates 2.0, Standard deviation 0.5758298004935433 %): 94.7%

How did the inhibition (Thailand/16681/1984, Concentration 49.95 uM, Number of replicates 2.0, Standard deviation 8.427681720895945 %) turn out when `Cc1cc(N)c2c(Cl)ccc(Cl)c2n1` was run?
Its inhibition is -5.26%.

What about the inhibition (Thailand/16681/1984, Concentration 99.9 uM, Number of replicates 2.0, Standard deviation 7.565581927359314 %) of the same compound?
Its inhibition is -3.92%.

Which results are given for `Cc1cc(CO)c2cccc(Cc3cccc(NC(=O)c4cnn(Cc5c(C)noc5C)c4)c3)c2n1`?
inhibition (Thailand/16681/1984, Concentration 49.95 uM, Number of replicates 2.0, Standard deviation 1.4870028556253494 %): -3.7%; inhibition (Thailand/16681/1984, Concentration 99.9 uM, Number of replicates 2.0, Standard deviation 1.816697484259061 %): -0.8%

With `O=C(Nc1cccc(O)c1)c1cccc(OCc2c(Cl)cccc2Cl)c1` as the compound, how does the inhibition (Thailand/16681/1984, Concentration 49.5 uM, Number of replicates 2.0, Standard deviation 2.2599777431890864 %) read?
Its inhibition is 6.58%.

And the inhibition (Thailand/16681/1984, Concentration 99.01 uM, Number of replicates 2.0, Standard deviation 0.8121141369648937 %)?
The inhibition was 8.41%.

And the inhibition (Thailand/16681/1984, Concentration 198.0 uM, Number of replicates 2.0, Standard deviation 0.4931997238761773 %)?
Its inhibition is 11.9%.

Which inhibition (Thailand/16681/1984, Concentration 49.5 uM, Number of replicates 2.0, Standard deviation 0.38856258601515087 %) does the source give for `O=C(Nc1ccc(O)cc1)c1cccc(OCc2c(Cl)cccc2Cl)c1` here?
The inhibition was 5.85%.

What about the inhibition (Thailand/16681/1984, Concentration 99.01 uM, Number of replicates 2.0, Standard deviation 1.1651546847054868 %) of the same compound?
Its inhibition is 9.28%.

What about the inhibition (Thailand/16681/1984, Concentration 198.0 uM, Number of replicates 2.0, Standard deviation 0.8272279968409002 %) of the same compound?
The inhibition was 12.6%.

How did the inhibition (Thailand/16681/1984, Concentration 49.5 uM, Number of replicates 2.0, Standard deviation 0.517131041635451 %) turn out when `O=C(O)c1cccc(NC(=O)c2cccc(OCc3c(Cl)cccc3Cl)c2)c1` was run?
The inhibition was 14.9%.

And the inhibition (Thailand/16681/1984, Concentration 99.01 uM, Number of replicates 2.0, Standard deviation 0.3657402361338958 %)?
Its inhibition is 47.1%.

What about the inhibition (Thailand/16681/1984, Concentration 198.0 uM, Number of replicates 2.0, Standard deviation 0.23203020217005468 %) of the same compound?
Its inhibition is 92.1%.

Which results are given for `Cc1cc(CO)c2cccc(Cc3cccc(NC(=O)[C@@H]4CC(=O)CCN4)c3)c2n1`?
inhibition (Thailand/16681/1984, Concentration 49.95 uM, Number of replicates 2.0, Standard deviation 0.827370284601473 %): 15.8%; inhibition (Thailand/16681/1984, Concentration 99.9 uM, Number of replicates 2.0, Standard deviation 0.7401310286309556 %): 32.9%

Which results are given for `CCCCCC(=O)N[C@H](C(=O)NCc1ccc(N)nc1)c1ccc(OCc2ccccc2)cc1`?
inhibition (Thailand/16681/1984, Concentration 49.5 uM, Number of replicates 2.0, Standard deviation 0.5514996049599625 %): -5.35%; inhibition (Thailand/16681/1984, Concentration 99.01 uM, Number of replicates 2.0, Standard deviation 6.42872691267386 %): 2.25%; inhibition (Thailand/16681/1984, Concentration 198.0 uM, Number of replicates 2.0, Standard deviation 0.7744386054656718 %): -1.4%

What does the source list for `NCc1cccc(NC(=O)[C@@H](NC(=O)OCc2ccccc2)c2ccc(OCc3ccccc3)cc2)c1`?
inhibition (Thailand/16681/1984, Concentration 49.5 uM, Number of replicates 2.0, Standard deviation 0.05193031216203084 %): 99.8%; inhibition (Thailand/16681/1984, Concentration 99.01 uM, Number of replicates 2.0, Standard deviation 0.07343936624368645 %): 99.8%; inhibition (Thailand/16681/1984, Concentration 198.0 uM, Number of replicates 2.0, Standard deviation 0.025182910572653226 %): 99.6%

With `CCCCCC(=O)N[C@H](C(=O)NCc1cccc(CN)c1)c1ccc(OCc2ccccc2)cc1` as the compound, how does the inhibition (Thailand/16681/1984, Concentration 49.5 uM, Number of replicates 2.0, Standard deviation 0.6286197397778024 %) read?
The inhibition was -3.44%.

And the inhibition (Thailand/16681/1984, Concentration 99.01 uM, Number of replicates 2.0, Standard deviation 10.030102962525104 %)?
The inhibition was 65.8%.

What about the inhibition (Thailand/16681/1984, Concentration 198.0 uM, Number of replicates 2.0, Standard deviation 0.2962336766184579 %) of the same compound?
The inhibition was 98.7%.

What does the source list for `NCc1cccc(NC(=O)[C@@H](NC(=O)OCc2ccccc2)c2ccc(F)c(F)c2)c1`?
inhibition (Thailand/16681/1984, Concentration 49.5 uM, Number of replicates 2.0, Standard deviation 1.4013065114851189 %): -6.54%; inhibition (Thailand/16681/1984, Concentration 99.01 uM, Number of replicates 2.0, Standard deviation 2.1722806038563465 %): -6.15%; inhibition (Thailand/16681/1984, Concentration 198.0 uM, Number of replicates 2.0, Standard deviation 2.359590386651735 %): -2.47%

Source: ChEMBL document CHEMBL5606460, “ASAP - DENV-2 NS2B-NS3 protease fluorescence single point” (2024)
